Screening results (PubChem)
Hits are enriched below; roughly 7% of the tested compounds scored in any of these assays.
JMJD2A Tudor inh = blocks the human JMJD2A Tudor domain | O75164 | AlphaScreen JMJD2A-Tudor / H3K4me3 peptide binding | Potency, µM (highest dose often 114 µM), for the others: at the highest dose activity change, negative = inhibition, actives largely listed as inhibitors | 4.4% of 390,000 active | AID 504339; also: potency is read from the fitted curve at half-maximal effect; % is scaled to controls: 0 for no effect and ±100 for the full control effect; nearly all actives have a fitted effect of over 50% in size
Target sequence (O75164 whole entry, looked up, the tested form may be a part): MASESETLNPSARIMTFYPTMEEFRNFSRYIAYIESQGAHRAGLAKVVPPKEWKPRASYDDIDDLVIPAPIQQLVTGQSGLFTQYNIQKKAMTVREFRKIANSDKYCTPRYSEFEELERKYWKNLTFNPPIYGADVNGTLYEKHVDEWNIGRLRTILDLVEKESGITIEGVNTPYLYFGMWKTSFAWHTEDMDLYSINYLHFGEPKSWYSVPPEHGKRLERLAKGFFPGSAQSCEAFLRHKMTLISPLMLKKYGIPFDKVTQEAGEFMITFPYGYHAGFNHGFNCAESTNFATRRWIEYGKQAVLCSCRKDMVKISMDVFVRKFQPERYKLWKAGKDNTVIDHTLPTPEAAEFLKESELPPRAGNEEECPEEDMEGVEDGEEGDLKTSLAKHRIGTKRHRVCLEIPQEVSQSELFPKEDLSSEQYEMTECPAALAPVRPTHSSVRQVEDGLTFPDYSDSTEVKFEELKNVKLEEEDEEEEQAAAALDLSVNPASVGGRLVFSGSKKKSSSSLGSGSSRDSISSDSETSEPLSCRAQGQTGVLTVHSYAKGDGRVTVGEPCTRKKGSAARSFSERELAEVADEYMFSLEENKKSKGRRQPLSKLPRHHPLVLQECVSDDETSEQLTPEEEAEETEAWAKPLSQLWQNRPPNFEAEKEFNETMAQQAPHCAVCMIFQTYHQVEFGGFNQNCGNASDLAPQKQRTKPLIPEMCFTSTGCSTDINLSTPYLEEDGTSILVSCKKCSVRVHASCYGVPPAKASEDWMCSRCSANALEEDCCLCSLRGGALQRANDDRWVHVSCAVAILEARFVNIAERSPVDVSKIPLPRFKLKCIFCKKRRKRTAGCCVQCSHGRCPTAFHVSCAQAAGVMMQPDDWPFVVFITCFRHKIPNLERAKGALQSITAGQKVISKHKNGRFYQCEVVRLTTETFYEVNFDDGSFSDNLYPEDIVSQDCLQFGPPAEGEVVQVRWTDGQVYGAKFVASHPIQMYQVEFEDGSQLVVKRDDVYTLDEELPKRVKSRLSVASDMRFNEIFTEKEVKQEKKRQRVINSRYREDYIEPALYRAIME
HP1b chromo inh = blocks HP1-beta chromodomain binding to methylated histone tails; AlphaScreen HP1-beta / biotin-H3K9me3 peptide binding; Potency, µM (top dose mostly 114 µM), for inactives: at the highest dose activity change, negative = inhibition, actives largely listed as inhibitors; 0.56% of 390,000 active; AID 540317; also: potency is read from the fitted curve at half-maximal effect; nearly all actives have a fitted effect of over 70% in size
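AlphaScreen: HP1-beta (50 nM) preformed 30 min with biotin-H3(1-18)K9me3 peptide (50 nM) in PBS pH 7.4, 0.01% Tween-20. Compound added for 30 min at RT, then streptavidin donor/nickel chelate acceptor beads (10 ug/mL) for 30 min.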
BAZ2B inh = blocks human BAZ2B; Q9UIF8; AlphaScreen BAZ2B-H3K14Ac peptide displacement; Potency, µM (doses to about 114 µM), for inactives: at the top dose activity change, negative = inhibition, most hits filed as inhibitors; 4.4% of 360,000 active; AID 504333; also: potency is read from the fitted curve at half-maximal effect; % is scaled to controls: 0 for no effect and ±100 for the full control effect; nearly all actives have a fitted effect of over 60% in size
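AlphaScreen displacement: compounds (up to 110uM) incubated 30 min at room temperature with a preformed 50 nM BAZ2B/50 nM biotinylated H3K14Ac peptide complex in PBS pH 7.4 with Tween-20. Donor and acceptor beads at 10 ug/mL final added, 20 min light-protected before reading.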
PLK1 PBD block = blocks phosphopeptide binding to human PLK1 polo-box domain; P53350; Plk1 PBD binding of FITC phosphopeptide, fluorescence polarization; Potency, µM, for the others: max response, negative = inhibition, actives largely listed as inhibitors; 2.8% of 360,000 active; AID 720504; also: potency is read from the fitted curve at half-maximal effect; series mostly up to about 57 µM; % is scaled to controls: 0 for no effect and ±100 for the full control effect; nearly all actives have a fitted effect of over 65% in size
PI5P4Ka inh = blocks human PI5P4K alpha kinase activity | P48426 | PI5P4Kalpha enzyme, ADP-Glo luminescence, 60 min; hits give low values | AID 652105 | 1.2% of 330,000 active | max response, %; active = max response of -50% or lower; inconclusive = between -30% and -50%; inactive = -30% or higher; also: value at the top dose of about 77 µM; % is scaled to controls: 0 for no effect and ±100 for the full control effect
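Compounds were pin-transferred onto PI5P4Kalpha and substrate in HEPES pH 7.4 buffer with EGTA, CHAPS and 5% DMSO. ATP (5 microM final) started the reaction, which ran 60 minutes at room temperature before ADP-Glo detection.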
KAT2A inh = blocks human GCN5L2 histone acetyltransferase; Q92830; GCN5L2 HAT assay, ThioGlo1 CoA-SH fluorescence; Potency, µM (highest dose often 58.9 µM), for the others: at the highest dose activity change, negative = inhibition, most hits filed as inhibitors; 0.21% of 390,000 active; also: potency is read from the fitted curve at half-maximal effect; % is scaled to controls: 0 for no effect and ±100 for the full control effect
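Compounds, pin-transferred from DMSO stocks, meet 20nM GCN5L2 for 15 min before the reaction begins with H3(1-25) peptide (75uM) and acetyl-CoA (70uM). Thiol-reactive ThioGlo1 reports CoA release over 20 min at room temperature.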
Numbers without * were called inactive; ? = inconclusive; / = not tested or not shown; [ ] = remark or other dose. Unless noted, calls follow the shape of the dose curve; as a rule, active = well fitted curve in the direction sought with a large enough effect; inconclusive = small, poorly fitted or top-dose-only effect, or another doubt; inactive = no such curve, though single readings can be large; an effect the other way counts as inactive or inconclusive.

SMILES | JMJD2A Tudor inh | HP1b chromo inh | BAZ2B inh | PLK1 PBD block | PI5P4Ka inh | KAT2A inh
COC(=O)c1ccn(CSc2cc(Cl)ccc2Cl)n1 | 9% | 50% | 13% | 24µM* | 0 | -3%
Cc1ccc(S(=O)(=O)CCC(=O)Nc2ccccc2Cl)cc1 | -13% | 42% | 6% | -5% | -3 | 2%
Cc1ccnc(NC(c2ccccn2)c2c(C)[nH]c3ccccc23)c1 (centres undefined) | 56µM* | ? | -39% | 12µM* | -3 | -7%
COc1ccccc1C(=O)Nc1nsc(-c2ccccc2)n1 | -6% | 44% | -1% | -3% | -4 | 1%
Cc1ccc([N+](=O)[O-])c(OCCN2CCC(Cc3ccccc3)CC2)c1 | 3.2µM* | ? | 22µM* | -9% | 0 | 0%
Cc1cc(C)c2nc(NCc3ccccc3O)sc2c1 | 1% | 27% | -13% | 2% | 28 | 7%
O=C(O)c1ccccc1-c1c2cc(Br)c(=O)c(Br)c-2oc2c(Br)c(O)c(Br)cc12 | / | / | / | / | / | 22µM*
O=C(Nc1ccc2c(c1)CCC2)c1cnn2c1NC(=C1CC1)C=C2C(F)F | / | 17% | / | / | / | /
CCOC(=O)C1CCN(CC(=O)Nc2cc(S(=O)(=O)N3CCOCC3)ccc2C)CC1 | 4µM* | 71µM* | 79µM* | -4% | 0 | -5%
CC(C)CCCC(C)CCCC(C)CCCC(C)C(=O)O (centres undefined) | / | / | / | / | / | 11µM*
O=c1c2cc3c(cc2[nH]c(=S)n1CCN1CCOCC1)OCO3 | 35µM* | 22% | ? | -1% | -5 | 48%
CCOC(=O)c1c(NC(=O)CSc2nnnn2-c2ccccc2OCC)sc2c1CC(C)(C)NC2(C)C | -32% | -4% | -37% | 3% | 1 | -9%
CCCc1cc(=O)[nH]c(SCC(=O)Nc2cc(S(=O)(=O)N3CCOCC3)ccc2N(CC)CC)n1 | -28% | 13% | / | -21% | 6 | -3%
C=CCn1c(SCC(=O)Nc2c(C)n(C)n(-c3ccccc3)c2=O)nnc1-c1cccnc1 | -7% | 24% | / | 2% | 5 | 1%
NS(=O)(=O)c1ccc(O)c(NC(=O)c2ccc([N+](=O)[O-])o2)c1 | 50µM* | 45µM* | -16% | 4.2µM* | ? | ?
O=C(NCC1CCCO1)c1ccccc1NS(=O)(=O)c1ccc(Br)s1 (centres undefined) | -11% | 3%[57 µM] | / | 24µM* | 3 | /
O=C(c1ccco1)N1CCN(C(=O)c2cc(-c3ccccc3)nc3ccccc23)CC1 | ? | -2% | -4%[57.1 µM] | -16% | -2 | -17%
COc1ccccc1S(=O)Cc1ccc(C(=O)NCc2ccccc2Cl)o1 (centres undefined) | 35µM* | -10% | 8% | 27µM* | -5 | -4%
CCOc1ncccc1C(=O)Nc1cc(S(=O)(=O)N(CC)CC)ccc1N1CCOCC1 | -30% | -6% | / | 17µM* | 0 | -11%
CCOc1cc2c(cc1OCC)C(CC(=O)O)N(C(=O)Nc1ccc(Br)c(C)c1)CC2 (centres undefined) | -29% | -15% | -30% | / | / | 0%
Cc1cc(C([O-])=C(C(=S)Nc2ccccc2)[n+]2ccccc2)c(C)n1-c1ccccc1 | 32µM* | ? | / | ? | -6 | /
Cc1ccc(C(=O)CC2(O)C(=O)Nc3ccccc32)s1 (centres undefined) | 11% | 33% | -19% | -8% | -55* | -8%
C(=N\Nc1ncnc2sc3c(c12)CCC3)/c1ccncc1 | -17%[57.1 µM] | 15% | -30% | -21% | -1 | -14%
COc1ccc(OC)c(/C=C2\S/C(=N/NC(=O)c3ccc4ccccc4c3)NC2=O)c1 | -33% | 15% | -3% | ? | ? | -17%
Cc1cc(=O)[nH]c(-n2ncc(C#N)c2N)n1 | 1.6µM* | 13% | / | 2% | ? | -2%
SMILES | JMJD2A Tudor inh | HP1b chromo inh | BAZ2B inh | PLK1 PBD block | PI5P4Ka inh | KAT2A inh
COc1ccc2[nH]c(=O)cc(C(=O)O)c2c1 | ? | -7% | 50µM* | -5% | 5 | -20%
COc1ccc(CCNS(=O)(=O)c2ccc([N+](=O)[O-])cc2)cc1OC | -8% | 40% | -3% | -11% | 1 | 0%
CC(C)NC(=O)COC(=O)CNC(=O)c1cc(Cl)cc([N+](=O)[O-])c1 | -21% | -6% | -4% | 30µM* | -16 | -5%
S=c1[nH]nc(C2COc3ccccc3O2)o1 (centres undefined) | -22% | 17% | 8% | ? | -4 | -2%
CS(=O)(=O)N1CCN(c2ccc(NC(=S)NC(=O)c3ccccc3[N+](=O)[O-])cc2)CC1 | 1% | 19% | -2% | 0% | 1 | -4%
Cn1cc(Br)c(C(=O)N2CCN(c3cccc(Cl)c3)CC2)n1 | -20% | 34% | -16% | -11% | -8 | 2%
COC(=O)C1=CN(c2ccc(OC)cc2)C=C(C(=O)OC)C1c1ccc(C)c([N+](=O)[O-])c1 | ? | -7% | -34% | -5% | 0 | -7%
CS(=O)(=O)N(CC(=O)NC1CCCCC1)Cc1ccc(F)cc1 | 8%[11.4 µM] | 52% | -18% | -16% | 13 | -7%
Cc1ccc(NC(=O)N2CC3CCCN3c3ccccc32)cc1C (centres undefined) | 50µM* | ? | 25µM* | / | / | 0%
O=C(CN1C(=O)NC2(CCCC2)C1=O)NCCc1ccc(Cl)cc1Cl | -14% | 18% | -5% | -1% | -1 | -9%
Cc1nn(Cc2ccccc2)c(C)c1NC(=O)CCCn1nc([N+](=O)[O-])c(Cl)c1C | 40µM* | 13% | 8% | -12% | 1 | 1%
C=CCN(C(=O)c1oc2c(Cl)cc(C)cc2c1C)C1CCS(=O)(=O)C1 (centres undefined) | -16% | 19% | -6% | -16% | -1 | -11%
COc1ccc(N=Cc2c(O)ccc3ccccc23)cc1 | 35% | 82% | -20% | -11% | 8 | -1%
O=P(c1ccccc1)(c1ccccc1)C(O)c1ccccn1 (centres undefined) | ? | 35% | 20µM* | -7% | 0 | -5%
